ChEMBL document CHEMBL3433997, “St. Jude Leishmania screening dataset” (2016)

Legend:
Format in all cases: functional
[1] = target: Solute carrier family 2, facilitated glucose transporter member 1 (Homo sapiens) (UniProt P11166); test: ST_JUDE_LEISH: Cytotoxicity at 2uM final concentration against transgenic Leishmania Mexicana promastigotes LmGLUT1 that are glucose transport deficient and complemented with the human glucose transporter GLUT1. Activity is measured by DNA content using SYBR green in vitro
Solute carrier family 2, facilitated glucose transporter member 1 (Homo sapiens), sequence (P11166 whole entry): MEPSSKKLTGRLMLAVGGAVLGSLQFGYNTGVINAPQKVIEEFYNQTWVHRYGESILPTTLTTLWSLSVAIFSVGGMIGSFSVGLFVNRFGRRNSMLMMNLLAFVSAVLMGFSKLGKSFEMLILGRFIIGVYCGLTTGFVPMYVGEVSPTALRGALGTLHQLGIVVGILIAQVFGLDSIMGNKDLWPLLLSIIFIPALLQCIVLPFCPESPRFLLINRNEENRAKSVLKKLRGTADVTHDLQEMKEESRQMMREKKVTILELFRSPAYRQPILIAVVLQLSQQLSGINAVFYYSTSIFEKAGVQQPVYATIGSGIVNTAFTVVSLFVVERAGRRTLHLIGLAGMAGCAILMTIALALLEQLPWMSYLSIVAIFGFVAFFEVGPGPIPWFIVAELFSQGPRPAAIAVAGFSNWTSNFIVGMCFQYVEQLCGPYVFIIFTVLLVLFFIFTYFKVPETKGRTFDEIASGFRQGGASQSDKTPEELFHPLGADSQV

[2] = target: Hexose transporter 1 (Plasmodium falciparum) (UniProt O97467); test: ST_JUDE_LEISH: Cytotoxicity at 2uM final concentration against transgenic Leishmania Mexicana promastigotes LmPfHT that are glucose transport deficient and complemented with the Plasmodium falciparum hexose transporter. Activity is measured by DNA content using SYBR green in vitro
[3] = target: Glucose transporter (Leishmania mexicana) (UniProt O61059); test: ST_JUDE_LEISH: Cytotoxicity at 2uM final concentration against transgenic Leishmania Mexicana promastigotes LmGT2 that are glucose transport deficient and complemented with the L. Mexicana glucose transporter 2. Activity is measured by DNA content using SYBR green in vitro

| Structure (SMILES) | inhibition [1] [%] | inhibition [2] [%] | inhibition [3] [%] |
| --- | --- | --- | --- |
| CC(C)(C)NS(=O)(=O)c1cc(C(=O)N2CCC(CCN3CCC(O)(c4cccc(C(F)(F)F)c4)CC3)(c3cccc(F)c3)CC2)c(Cl)cc1F | 1.73 | 1.52 | -0.37 |
| CC(=O)c1c(Cc2cccc(C(F)(F)F)c2)c[nH]c1C | 5.85 | 3.6 | -0.87 |
| CC(C)CNCc1cccc(-c2ccc(CN(C(=O)NCCc3ccccc3)C3CCN(Cc4ccccc4)CC3)cc2)c1 | 75.8 | 79.1 | 56.8 |
| CCc1c(CCNCCCCCCNC(C)(C)Cc2ccc3c(c2CC)OCO3)ccc(OC)c1OC | 10 | 10.7 | 6.49 |
| Cc1[nH]c2ccc(-c3ccccc3)cc2c(=O)c1Br | 1.91 | 4.13 | -0.5 |
| CC(C)CNC(=O)c1ccc(-c2cccc(CN3CCC(N4CCCC4)CC3)c2)nc1 | 2.51 | 2.17 | 1.53 |
| Clc1ccc(-c2ccc(C=NNc3nc(=Nc4ccccc4)[nH]c(=Nc4ccccc4)[nH]3)o2)cc1Cl | -3.26 | -1.12 | 7.88 |
| COc1cc(NC(=O)CCCN2CCN(c3cccc(Cl)c3Cl)CC2)ccc1N1CCN(C(C)C)CC1 | -2.72 | 0.8 | -0.51 |
| COc1ccc2nccc(N(C)CC3(O)CCN(CCc4ccc5c(c4)NC(=O)CS5)CC3)c2n1 | 6.99 | 6.89 | 6.32 |
| C=CCOc1ccc(C(=O)Nc2nonc2-c2ccc(OC)c(OC)c2)cc1 | 1 | 1.23 | 1.78 |
| O=C(NCCc1ccc(O)cc1)n1c2ccccc2c2ccccc21 | 2.7 | 4.05 | 1.38 |
| CCCN(Cc1nnc(-c2cccs2)o1)C(=O)CSc1nnnn1-c1ccc(C)c(C)c1 | 12.1 | 11.8 | 9.19 |
| Cc1noc(C)c1-c1ccc(C(=C2CCCCCC2)c2ccc(O)cc2)cc1 | 3.18 | 3.88 | 4.06 |
| COc1ccc2c(c1)CC(CNC[C@H](O)c1cccc(Cl)c1)CC2 (stereo partly specified) | -1.38 | 0.78 | 1 |
| Cc1cc(C(=O)Nc2ccc(-c3nc4ccccc4[nH]3)cc2)ccc1[N+](=O)[O-] | 3.49 | 1.97 | -1.54 |
| Cc1c(CN2CCC(N3CCC(C(=O)NC4CC4)CC3)CC2)[nH]c2c(Cl)cccc12 | 9.37 | 11.6 | 9.75 |

| Structure (SMILES) | inhibition [1] [%] | inhibition [2] [%] | inhibition [3] [%] |
| --- | --- | --- | --- |
| COc1ccccc1N(C)CCNc1cc(C)nc(Nc2ccccc2)n1 | 11.5 | 8.65 | 5.05 |
| COc1cc2c(cc1NC(=O)CN1CCN(C(=O)c3ccco3)CC1)oc1ccccc12 | 4.29 | 2.47 | -0.96 |
| O=C(Nc1cccc(-c2nn3ccccc3c2-c2ccnc(Nc3ccc(-c4cc[nH]n4)cc3)n2)c1)c1c(F)cccc1F | 6.17 | 10.3 | 1.44 |
| CN1CCN(Cc2c(O)ccc3c(=O)c(Oc4ccc(C(C)(C)C)cc4)c(C(F)(F)F)oc23)CC1 | 70.7 | 74.1 | 46.6 |
| O=C(/C=C/c1ccc(Cl)c(Cl)c1)NCCCCCN1CCC(C(=O)Nc2ccc(Cl)c(Cl)c2)CC1 | 3 | 2.54 | 2.34 |
| COc1ccc(-c2cccc(NC(=O)c3cccc(C#N)c3)c2)cc1CN1CCN(C)CC1 | 4.2 | 2.19 | 3.24 |
| C[C@@H](Oc1cc(-n2cnc3ccc(NC(=O)CCN4CCCCC4)cc32)sc1C(N)=O)c1ccccc1Cl | 8.99 | 5.72 | -0.04 |
| O=C(/C=C/c1ccc(Cl)c(Cl)c1)NCCCCCN1CCC(C(=O)Nc2ccc3c(c2)OCO3)CC1 | 6.29 | 5.08 | 5.17 |
| O=c1cc(NCCCNC2CCc3ccc(Cl)cc32)[nH]c2ccccc12 (stereo unspecified) | -2.61 | -0.73 | 1.83 |
| CC1(C)N=C(N)N=C(N)N1c1ccccc1 | 3.26 | 3.47 | 1.32 |
| C[C@H](NC(=O)c1cc(-c2ccc(C(C)(C)C)cc2)no1)C(=O)O.C[C@H](NC(=O)c1conc1-c1ccc(C(C)(C)C)cc1)C(=O)O | -0.02 | 0.23 | 1.58 |
| COc1ccc2ccccc2c1CCCCN1CCN(CC(c2ccc(F)cc2)N2CCN(C3CCCC3)CC2)CC1 (stereo unspecified) | 2.16 | 4.07 | 1.41 |
| Oc1ccc2nc(N3CCNCC3)nc(NCCCc3ccccc3)c2c1 | -0.71 | -0.65 | 0.5 |
| COc1ccc(C(C(=O)NC2CCN(C[C@H](O)c3ccnc4ccc(OC)cc34)CC2)N2CCc3ccccc3C2)cc1 (stereo partly specified) | 2.66 | 2.33 | 2.69 |
| CC1(C)NC(N)=NC(=N)N1OCCOc1ccc(Cc2ccccc2)cc1 | 1.41 | 0.91 | 0.68 |
| c1ccc(COc2ccnc(NCCCOc3cccc(CN4CCCCC4)c3)c2)cc1 | 1.52 | 1.04 | -0.05 |
